Test results reported in PubChem BioAssay (Tox21).
Records with an inconclusive call do not appear. The source made the active and inactive calls. Unless noted, calls come from the whole dose curve; as a rule, active = well fitted curve in the direction sought with a large enough effect in the repeat runs; inconclusive = weak or mixed curves; inactive = no such curve, though single readings can be large; an effect the other way counts as inactive or inconclusive. Positions of bridges follow the written chain, without caps; N, C: chain ends. Non-standard residues stand in square brackets, D forms with d. Residues, ends and D or L forms follow the SMILES beside them. hArg = N=C(N)NCCCC[C@H](N)C(=O)O; Mpa = O=C(O)CCS

Legend:
[1] = target: Aryl hydrocarbon receptor (Homo sapiens) (UniProt P35869); experiment: qHTS assay to identify small molecule that activate the aryl hydrocarbon receptor (AhR) signaling pathway (AID 743085);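 note: HG2L7.5c1 human HepG2 liver cells with stably integrated DRE-driven firefly reporter; series mostly up to about 70 µM; nearly all actives have a fitted effect of over 15% in size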
Summary of the method: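 Measured in HG2L7.5c1 cells: CellTiter-Fluor signal (30 min incubation, 37C) for viability, then luciferase luminescence (30 min, room temperature). Compound contact time was 24 h at 37C, following a 5 h pre-incubation.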

[2] = qHTS assay to identify small molecule that activate the aryl hydrocarbon receptor (AhR) signaling pathway - cell viability counter screen (AID 743086);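 note: HepG2 liver cells carrying the AhR DRE luciferase reporter; series mostly up to about 70 µM; nearly all actives have a fitted effect of over 45% in size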
Summary of the method: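 HepG2-AhR-luc (HG2L7.5c1) cells, 4000/well, were preincubated 5 h at 37C, exposed to compound in qHTS format for 24 hr at 37C, then given CellTiter-Fluor for 30 min; viability was read as fluorescence in the reporter wells.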

[3] = target: Peroxisome proliferator-activated receptor gamma (Homo sapiens) (UniProt P37231); experiment: qHTS assay to identify small molecule agonists of the peroxisome proliferator-activated receptor gamma (PPARg) signaling pathway (AID 743094; active = well fitted activation curve with a large enough effect in the signal ratio in the repeat runs, not every such curve was filed as active; the % refers to the signal ratio)
Summary of the method: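 HEK293H PPARg-bla cells, 5 h settle at 37C/5% CO2; compound (DMSO) 17 h, 37C; B/G FRET substrate 1 h RT; fluorescence intensity read-out. qHTS format.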

[4] = target: Peroxisome proliferator-activated receptor gamma (Homo sapiens) (UniProt P37231); experiment: qHTS assay to identify small molecule antagonists of the peroxisome proliferator-activated receptor gamma (PPARg) signaling pathway (AID 743191; calls by dose curve; note: series mostly up to about 63 µM; nearly all actives have a fitted effect of over 30% in size)
Summary of the method: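 GeneBLAzer PPARg UAS-bla HEK293H cells carrying a UAS-driven beta-lactamase reporter were plated at 3000 cells/well, preincubated 5 h at 37C, then given compound for 17 h at 37C; LiveBLAzer B/G FRET substrate was read after 1 h at room temperature.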

[5] = qHTS assay to identify small molecule antagonists of the peroxisome proliferator-activated receptor gamma (PPARg) signaling pathway - cell viability counter screen (AID 743194); note: nearly all actives have a fitted effect of over 55% in size
Summary of the method: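 PPARg-UAS-bla HEK293H cells were plated, rested 5 h at 37 C, then treated with compounds plus rosiglitazone (50 nM final) for 17 h at 37 C; viability was then read by CellTiter-Glo luminescence after 30 min at room temperature.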

[6] = qHTS assay for small molecule agonists of the antioxidant response element (ARE) signaling pathway (AID 743202; active = well fitted activation curve with a large enough effect in the signal ratio in the repeat runs, not every such curve was filed as active; the % refers to the signal ratio)
Summary of the method: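 Following a 16 h, 37 C exposure of reporter HepG2 cells (ARE-driven beta-lactamase, 2,000 cells/well) to compounds, FRET substrate was applied for 2 h at room temperature and fluorescence intensity recorded.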

[7] = qHTS assay for small molecule agonists of the antioxidant response element (ARE) signaling pathway - cell viability counter screen (AID 743203; calls by dose curve; note: nearly all actives have a fitted effect of over 55% in size)
Summary of the method: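 Luminescence read-out (CellTiter-Glo, 30 min at room temperature) measured cell viability in the same wells as the ARE beta-lactamase reporter. HepG2 ARE-bla cells were treated with compounds for 16 hrs at 37C/5% CO2.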

[8] = qHTS assay for small molecule activators of the heat shock response signaling pathway - cell viability counter screen (AID 743209); note: nearly all actives have a fitted effect of over 50% in size
Summary of the method: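 HSE-bla HeLa; 1500 cells/well; overnight 37 C, 5% CO2; compound 5 h 37 C; LiveBLAzer B/G substrate 2.5 h RT; CellTiter-Glo 30 min RT; luminescence.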

[9] = qHTS assay for small molecule activators of the heat shock response signaling pathway (AID 743210; active = well fitted activation curve with a large enough effect in the signal ratio in the repeat runs, with a control signal flat, not every such curve was filed as active; the % refers to the signal ratio; note: series mostly up to about 63 µM)
Summary of the method: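 Heat shock element–beta-lactamase HeLa reporter cells; qHTS with compounds for 5 h at 37 C; detection by FRET substrate fluorescence after 2.5 h at RT.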

[10] = qHTS assay to identify small molecule agonists of the peroxisome proliferator-activated receptor delta (PPARd) signaling pathway - cell viability counter screen (AID 743211); note: nearly all actives have a fitted effect of over 55% in size
Summary of the method: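 Following 5 h plating at 37 C and 5% CO2, PPARd UAS-bla HEK293H cells took up test compounds for 17 h. Viability was quantified by luminescence 30 min after CellTiter-Glo addition at room temperature.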

[11] = target: Peroxisome proliferator-activated receptor delta (Homo sapiens) (UniProt Q03181); experiment: qHTS assay to identify small molecule agonists of the peroxisome proliferator-activated receptor delta (PPARd) signaling pathway (AID 743212; calls by dose curve)
Summary of the method: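 Beta-lactamase reporter read by fluorescence (LiveBLAzer B/G FRET, 2 h, room temperature). Test agents, in DMSO, incubated at 37 C with PPARd-bla HEK293H cells.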

[12] = qHTS assay to identify small molecule antagonists of the peroxisome proliferator-activated receptor delta (PPARd) signaling pathway - cell viability counter screen (AID 743213); note: nearly all actives have a fitted effect of over 50% in size
Summary of the method: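 Same-well viability: cells pre-incubated 5 h, dosed with compound plus 300 nM L165041, kept 17 h at 37 C, FRET substrate 2 h RT, then CellTiter-Glo 30 min RT and luminescence.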

[13] = target: Peroxisome proliferator-activated receptor delta (Homo sapiens) (UniProt Q03181); experiment: qHTS assay to identify small molecule antagonists of the peroxisome proliferator-activated receptor delta (PPARd) signaling pathway (AID 743215; active = well fitted inhibition curve with a large enough effect in the signal ratio in the repeat runs, not every such curve was filed as active; the % refers to the signal ratio;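 note: cells stimulated with agonist L165041 at 300 nM final during compound exposure; series mostly up to about 62 µM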)
Summary of the method: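 HEK293H GeneBLAzer PPARd UAS-bla reporter cells; cpd + L165041 300 nM final, 17 h 37 C; LiveBLAzer B/G FRET substrate 2 h RT; fluorescence intensity read-out. Antagonist mode.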

[14] = qHTS assay to identify small molecule agonists of the farnesoid-X-receptor (FXR) signaling pathway - cell viability counter screen (AID 743218); note: nearly all actives have a fitted effect of over 45% in size
Summary of the method: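 Luminescence from CellTiter-Glo, read after 30 min at RT, reports viability of GeneBLAzer FXR-UAS-bla HEK 293T cells treated 16 h with compounds in the wells used for the beta-lactamase reporter.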

[15] = qHTS assay to identify small molecule antagonists of the farnesoid-X-receptor (FXR) signaling pathway - cell viability counter screen (AID 743221; active = well fitted cell-killing curve with a large enough effect in the repeat runs, not every such curve was filed as active; note: nearly all actives have a fitted effect of over 50% in size)
Summary of the method: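 Compound effects on cell number were measured as CellTiter-Glo luminescence in HEK 293T cells expressing FXR-UAS-bla, after 16 h at 37 C with 50 uM CDCA (final).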

[16] = target: Vitamin D3 receptor (Homo sapiens) (UniProt P11473); experiment: qHTS assay to identify small molecule agonists of the vitamin D receptor (VDR) signaling pathway (AID 743222; calls by dose curve)
Summary of the method: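 Beta-lactamase reporter readout (LiveBLAzer B/G FRET, 2 h RT) in VDR-bla cells after 16 h compound treatment at 37C, 5% CO2; cells pre-incubated 4 h before pin transfer of DMSO solutions.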

[17] = target: Vitamin D3 receptor (Homo sapiens) (UniProt P11473); experiment: qHTS assay to identify small molecule antagonists of the vitamin D receptor (VDR) signaling pathway (AID 743223; active = well fitted inhibition curve with a large enough effect in the signal ratio in the repeat runs, not every such curve was filed as active; the % refers to the signal ratio)
Summary of the method: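 Beta-lactamase activity in VDR-bla cells is measured by FRET substrate fluorescence (2 h, room temperature) after cells spend 16 h at 37C with test compound and 3 nM final 1alpha,25-dihydroxyvitamin D3.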

[18] = qHTS assay to identify small molecule agonists of the vitamin D receptor (VDR) signaling pathway - cell viability counter screen (AID 743224); note: series mostly up to about 63 µM; nearly all actives have a fitted effect of over 50% in size
Summary of the method: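 Cytotoxicity counter screen: VDR-bla cells, 16 h compound exposure at 37C, 5% CO2; CellTiter-Glo luminescence, 30 min RT, same wells as bla read.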

[19] = target: Bile acid receptor (Homo sapiens) (UniProt Q96RI1); experiment: qHTS assay to identify small molecule antagonists of the farnesoid-X-receptor (FXR) signaling pathway (AID 743217; active = well fitted inhibition curve with a large enough effect in the signal ratio in the repeat runs, not every such curve was filed as active; the % refers to the signal ratio)
Summary of the method: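 Read-out: beta-lactamase FRET fluorescence (LiveBLAzer B/G substrate, 2 h, room temperature) in GeneBLAzer FXR-UAS-bla HEK 293T cells. Compounds were co-dosed with 50 uM chenodeoxycholic acid (final) and incubated 16 h at 37 °C.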

[20] = target: Bile acid receptor (Homo sapiens) (UniProt Q96RI1); experiment: qHTS assay to identify small molecule agonists of the farnesoid-X-receptor (FXR) signaling pathway (AID 743220; active = well fitted activation curve with a large enough effect in the signal ratio in the repeat runs, not every such curve was filed as active; the % refers to the signal ratio)
Summary of the method: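 FXR-UAS-bla HEK 293T cells carrying a UAS-driven beta-lactamase reporter were plated for 5 h at 37C/5% CO2, then exposed to DMSO-dissolved Tox21 10K compounds for 16 h at 37C. A LiveBLAzer B/G FRET substrate was loaded for 2 h at room temperature before fluorescence reading.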

Measured: Potency

Peroxisome proliferator-activated receptor delta (Homo sapiens), sequence (Q03181 whole entry, looked up): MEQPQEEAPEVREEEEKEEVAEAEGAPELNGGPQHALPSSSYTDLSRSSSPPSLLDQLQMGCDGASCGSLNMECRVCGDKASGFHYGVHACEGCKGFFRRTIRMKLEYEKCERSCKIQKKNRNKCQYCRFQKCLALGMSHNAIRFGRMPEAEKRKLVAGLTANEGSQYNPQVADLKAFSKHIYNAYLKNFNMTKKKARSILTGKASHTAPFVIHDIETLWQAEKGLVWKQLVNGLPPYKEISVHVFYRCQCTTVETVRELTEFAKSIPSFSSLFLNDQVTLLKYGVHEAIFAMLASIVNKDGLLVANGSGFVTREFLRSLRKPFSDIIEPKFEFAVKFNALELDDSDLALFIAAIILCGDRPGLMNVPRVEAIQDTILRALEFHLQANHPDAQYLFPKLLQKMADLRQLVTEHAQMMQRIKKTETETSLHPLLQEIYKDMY
Bile acid receptor (Homo sapiens), sequence (Q96RI1 whole entry, looked up): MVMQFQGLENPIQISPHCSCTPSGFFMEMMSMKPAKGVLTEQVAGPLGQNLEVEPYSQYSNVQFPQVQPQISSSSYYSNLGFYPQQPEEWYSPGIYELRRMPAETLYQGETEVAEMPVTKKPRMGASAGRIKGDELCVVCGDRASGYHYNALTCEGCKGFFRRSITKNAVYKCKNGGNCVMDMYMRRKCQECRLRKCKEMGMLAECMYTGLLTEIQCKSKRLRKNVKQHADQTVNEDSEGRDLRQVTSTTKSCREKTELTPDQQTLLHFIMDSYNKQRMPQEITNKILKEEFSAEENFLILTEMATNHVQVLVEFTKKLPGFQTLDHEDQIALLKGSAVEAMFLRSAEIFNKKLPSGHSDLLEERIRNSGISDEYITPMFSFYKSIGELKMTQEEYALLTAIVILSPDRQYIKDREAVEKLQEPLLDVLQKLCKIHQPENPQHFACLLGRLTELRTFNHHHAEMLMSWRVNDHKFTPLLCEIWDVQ
Aryl hydrocarbon receptor (Homo sapiens), sequence (P35869 whole entry, looked up): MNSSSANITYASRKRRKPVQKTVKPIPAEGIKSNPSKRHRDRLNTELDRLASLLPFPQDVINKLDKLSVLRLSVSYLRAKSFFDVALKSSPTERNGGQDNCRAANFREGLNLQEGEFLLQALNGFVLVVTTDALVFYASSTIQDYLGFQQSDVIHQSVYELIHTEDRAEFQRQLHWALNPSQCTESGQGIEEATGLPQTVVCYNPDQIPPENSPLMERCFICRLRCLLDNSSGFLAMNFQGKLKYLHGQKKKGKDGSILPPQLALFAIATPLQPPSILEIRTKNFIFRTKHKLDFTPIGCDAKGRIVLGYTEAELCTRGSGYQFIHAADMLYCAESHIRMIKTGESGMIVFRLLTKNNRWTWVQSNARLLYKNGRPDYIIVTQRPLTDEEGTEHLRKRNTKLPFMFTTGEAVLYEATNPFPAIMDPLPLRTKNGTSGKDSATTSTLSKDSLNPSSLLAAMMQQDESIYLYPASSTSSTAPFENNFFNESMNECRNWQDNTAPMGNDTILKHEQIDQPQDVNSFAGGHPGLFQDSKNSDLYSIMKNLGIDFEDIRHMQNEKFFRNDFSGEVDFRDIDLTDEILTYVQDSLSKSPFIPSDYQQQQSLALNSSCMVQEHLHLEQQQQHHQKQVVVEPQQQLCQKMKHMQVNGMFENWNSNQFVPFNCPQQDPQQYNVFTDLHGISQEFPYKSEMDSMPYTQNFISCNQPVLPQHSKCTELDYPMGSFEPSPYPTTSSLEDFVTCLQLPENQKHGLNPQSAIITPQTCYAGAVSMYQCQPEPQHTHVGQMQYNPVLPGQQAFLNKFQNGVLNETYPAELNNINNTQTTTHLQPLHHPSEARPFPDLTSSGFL
Vitamin D3 receptor (Homo sapiens), sequence (P11473 whole entry, looked up): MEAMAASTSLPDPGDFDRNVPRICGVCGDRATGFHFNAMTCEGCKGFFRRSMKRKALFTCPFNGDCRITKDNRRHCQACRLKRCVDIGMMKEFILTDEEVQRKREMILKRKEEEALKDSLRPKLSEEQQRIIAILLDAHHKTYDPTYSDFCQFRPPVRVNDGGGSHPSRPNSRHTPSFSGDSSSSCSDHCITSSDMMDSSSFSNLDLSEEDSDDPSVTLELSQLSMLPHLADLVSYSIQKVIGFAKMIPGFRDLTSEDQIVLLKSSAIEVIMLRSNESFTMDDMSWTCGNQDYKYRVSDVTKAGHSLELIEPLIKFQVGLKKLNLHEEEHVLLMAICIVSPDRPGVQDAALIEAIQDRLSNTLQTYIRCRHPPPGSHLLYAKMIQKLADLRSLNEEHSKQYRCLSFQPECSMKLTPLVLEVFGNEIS
Peroxisome proliferator-activated receptor gamma (Homo sapiens), sequence (P37231 whole entry, looked up): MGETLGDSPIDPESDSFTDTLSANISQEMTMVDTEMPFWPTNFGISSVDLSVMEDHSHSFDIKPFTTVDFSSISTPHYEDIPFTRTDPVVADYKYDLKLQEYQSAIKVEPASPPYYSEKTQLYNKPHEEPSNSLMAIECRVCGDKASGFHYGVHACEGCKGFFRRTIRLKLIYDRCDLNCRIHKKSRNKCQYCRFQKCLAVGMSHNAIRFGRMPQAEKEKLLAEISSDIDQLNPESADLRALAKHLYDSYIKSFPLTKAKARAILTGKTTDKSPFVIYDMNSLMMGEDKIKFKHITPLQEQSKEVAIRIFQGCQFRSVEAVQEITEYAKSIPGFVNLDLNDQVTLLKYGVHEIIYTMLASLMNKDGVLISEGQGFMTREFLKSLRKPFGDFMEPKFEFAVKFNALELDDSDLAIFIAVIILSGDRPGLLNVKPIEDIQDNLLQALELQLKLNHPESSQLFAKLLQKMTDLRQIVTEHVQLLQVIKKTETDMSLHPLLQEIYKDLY

CC(C)Nc1ccccc1
not listed: [19] | [20]
inactive: all other assays above

O/N=C/C=N/O
not listed: [15] | [19] | [20]
inactive: all other assays above

NC(=O)[C@@H]1CSSCCC(=O)N[C@@H](CCCCN=C(N)N)C(=O)NCC(=O)N[C@@H](CC(=O)O)C(=O)N[C@@H](Cc2c[nH]c3ccccc23)C(=O)N2CCC[C@H]2C(=O)N1 ([Mpa][hArg]GDWPC-NH2; disulfide 1-7)
not listed: [10] | [12] | [13] | [15] | [18]
inactive: all other assays above

CCC(=O)CC
not listed: [6] | [10] | [17] | [18]
inactive: all other assays above

CC/C=C\CCOC(=O)c1ccccc1O
not listed: [7] | [9] | [19] | [20]
inactive: all other assays above

C=CCCCC
not listed: [6] | [10] | [16] | [17] | [19] | [20]
inactive: all other assays above

CCCCCCCCCCOC(C)=O
not listed: [6] | [8] | [10] | [16] | [18] | [19] | [20]
inactive: all other assays above

CCC(C)OC(C)CC (stereo not given)
not listed: [6] | [12] | [13] | [17] | [19] | [20]
inactive: all other assays above

CSc1cnccn1
not listed: [6] | [12] | [18]
inactive: all other assays above

CCCCCCCCCCCCCCC(=O)NC(CO)CCCCCCCCCCCCCC (stereo not given)
not listed: [6] | [12] | [13]
inactive: all other assays above

CO/N=C(/C(=O)N[C@@H]1C(=O)N2C(C(=O)[O-])=C(C[n+]3ccn4ncccc43)CS[C@H]12)c1nsc(N)n1
not listed: [6] | [8] | [10] | [13] | [16] | [17] | [19] | [20]
inactive: all other assays above

CO[Si](CCCn1c(=O)n(CCC[Si](OC)(OC)OC)c(=O)n(CCC[Si](OC)(OC)OC)c1=O)(OC)OC
not listed: [6] | [8] | [19] | [20]
inactive: all other assays above

CC(O)COC(C)(C)C (stereo not given)
not listed: [6] | [10] | [18] | [19] | [20]
inactive: all other assays above

O=C=NCC1CCCC(CN=C=O)C1 (stereo not given)
not listed: [6] | [9] | [10] | [11] | [13] | [15] | [19] | [20]
inactive: all other assays above

c1ccc(-c2nn[nH]n2)cc1
not listed: [6] | [9] | [10] | [11] | [13]
inactive: all other assays above

CC(=O)CCC1=C(C)CCCC1(C)C
not listed: [8] | [9] | [17] | [18] | [19] | [20]
inactive: all other assays above

CCCCOC(=O)[C@H](C)O
not listed: [6] | [9] | [15] | [18]
inactive: all other assays above

CNCCS(=O)(=O)O
not listed: [8] | [9] | [14] | [15] | [17] | [19] | [20]
inactive: all other assays above
